Source: the supplement of paper PMC6555819

What was measured:
Test in all cases: PBM binding z-score (relative to random genomic background probes); higher = stronger binding; sequences stand for … in GC…GCGATTGACAGCGTAGAATGAAGG
[1] = tested on: PPARg:RXRa DBDmut IVT, anti-RXR (DBD mutation: RXRa K156A/R161A, NR concentration 270 nM, RXRa partner concentration 90 nM)
Method in brief: (§1)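 Probes were double-stranded and carried 34-nt variable regions with direct-repeat seeds, single-nucleotide variants, half-site ablations and random human genomic background sequences, printed on custom Agilent 4×180K protein-binding microarrays. Arrays were incubated 1 h with ligand-free nuclear receptor dimers in PBS pH 7.4, 2% milk, 0.02% Triton X-100, 1 mM DTT, 0.2 mg/mL BSA and 0.4 mg/ml salmon testes DNA. Antibodies against each partner (one per run) detected binding, and scanned fluorescence was regression-normalized. Binding z-scores use the random background probes as reference.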

[2] = tested on: PPARg:RXRa IVT, anti-PPARg (NR concentration 270 nM, RXRa partner concentration 90 nM)
Method in brief: as §1

[3] = tested on: PPARg DBDmut:RXRa IVT, anti-PPARg (DBD mutation: PPARg1 K132A/R137A, NR concentration 270 nM, RXRa partner concentration 90 nM)
Method in brief: as §1

[4] = tested on: PPARg DBDmut IVT, anti-PPARg (DBD mutation: PPARg1 K132A/R137A, NR concentration 270 nM)
Method in brief: as §1

[5] = tested on: PPARg homodimer (NR concentration 180 nM)
Method in brief: as §1

[6] = tested on: PXR:RXRa (NR concentration 270 nM, RXRa partner concentration 90 nM)
Method in brief: as §1

[7] = tested on: PXR homodimer (NR concentration 270 nM)
Method in brief: as §1

[8] = tested on: RARa:RXR (NR concentration 270 nM, RXRa partner concentration 90 nM)
Method in brief: as §1

[9] = tested on: RARa homodimer (NR concentration 270 nM)
Method in brief: as §1

[10] = tested on: RARb:RXRa (NR concentration 270 nM, RXRa partner concentration 90 nM)
Method in brief: as §1

Sequence	PBM binding z-score [1]	PBM binding z-score [2]	PBM binding z-score [3]	PBM binding z-score [4]	PBM binding z-score [5]	PBM binding z-score [6]	PBM binding z-score [7]	PBM binding z-score [8]	PBM binding z-score [9]	PBM binding z-score [10]
TATACAGGGTCAAAGGCCAGAGGACGAATGTCGA	1.96	4.98	2.24	2.72	3.14	4.5	0.565	5.97	0.998	4.43
CCGGCTGGGGCAAAGGTTACCATACTCAGTACGA	0.545	3.78	-0.945	-1.06	1.1	2.59	-0.422	3.83	-0.653	2.41
ATCTCTAGGTAAAGTTCAGGGAAAGATCGATAGA	2.67	2.44	1.23	1.09	2.21	2.17	1.99	1.93	1.68	2.99
TCTAGCACGCCAGAGGGTCACTCAAGAGGTACGG	0.507	0.0659	-0.875	-0.824	0.566	1.56	-0.773	2.37	-0.679	2.04
TCTAGTTGGTCACGGAGGTCGCACACGACGGGTA	2.12	2.88	0.487	0.825	1.19	1.79	-0.0843	1.63	0.349	2.47
CGTCAAAGTTCAACTAAAGTAACGTAAAGCACGC	0.164	2	1.4	1.46	3.19	4.82	3.3	4.03	2.17	5.28
CCTTACGGGTCACTCCAGGTTATAGGATCGGAGT	2.49	4	0.265	0.385	1.86	5.21	0.588	4.1	0.817	3.8
TGAATGAGTTTATAAGATCAGGGAACGTTGCAAA	-0.937	-0.179	0.631	0.748	0.106	0.215	0.318	0.174	0.105	-0.00933
GTACCAATGTGAATAGGTCGTTGATGAGTAGGCG	-0.469	-0.105	-0.359	0.0422	0.0773	-0.176	-0.211	0.0838	0.262	0.00696
CGTTCAAGGTCAATGCTAGGTCAGTGAAAGCATT	4.31	4.8	0.872	0.0991	7.93	5.3	1.78	6.62	2.61	5.22
ACTAGCAAGCCAAGTTTGGGTCACTCAAACAAAG	-0.834	0.332	-1.3	-0.652	-0.225	0.253	-0.636	0.968	-0.901	0.801
ACTCAAAGTTCACTAGGTAACGTAAGATTCAGCT	3.09	4.19	1.81	1.14	3.86	4.2	3.09	3.17	3.01	4.95
CGAACGAGGGCATGAGTTGATAGCCAATGCCGAT	3.14	2.29	0.281	-0.251	0.292	0.342	-0.25	0.497	-0.133	2.01
CAAACTAGGTCACGAAAGGTCCAAGTCGAATGAC	8.4	9.01	1.98	0.788	2.59	3.32	0.339	3.32	1	4.51
TCTTGTAGATCACTAGAGGTTAAGAAAGTGCGCT	1.81	1.16	1.46	0.897	0.0426	3.04	0.56	1.74	0.205	1.03
CCTGCTAGATCATGGTCAGCTAATCTACAGTATG	0.393	-0.546	-0.661	-0.698	-0.74	-0.448	-0.524	-0.328	-0.726	-0.0385
CGAACTAGGTCATTGTCAGGACAGTGAATAGTAA	8.22	8.47	5.17	6.24	3.98	1.84	0.47	2.49	0.423	3.48
ACTCGGAGGACAAAGGTCAGACCTACGCCAGTGA	0.683	3.73	0.128	-0.307	3.27	4.16	0.401	5.43	1.5	4.5
AGTCAAAGTTCACTAGGTAACGTACGATTCAGCT	3.29	5.13	1.36	1.27	3.23	4.37	3.12	3.45	1.53	4.71
TAGGCTAGGTCATTGGGCCAGTATAGTACGCATC	2.74	3.99	0.305	0.421	1.41	1.32	-0.0794	1.9	0.178	3.79
TTACCAAGGTGAAAGGTCGTTGTTGCACGCCTTG	2.71	4.85	-0.135	0.857	1.39	3.78	0.253	5.2	-0.175	3.09
TCATATAGGTAAATACTAGGTGAAAGTCCGATCT	4.28	4.37	1.5	1.37	1.15	0.747	0.389	1.15	1.65	0.482
ATTCAAAGTTCAGGACGAGGTAACGTAAAGCACG	-0.268	1.33	1.03	0.76	1.93	2.95	1.44	3.01	0.385	4.19
TTACCAAGGCGAAAGGTCGTTGATGCACGCCTTG	0.0972	2.19	-0.305	-0.595	0.815	1.96	-0.0871	2.49	0.25	1.83
TTACCAAGGTGAAAGTCGTTGATCCCTCTGTAGA	1.87	2.87	0.179	0.266	-0.0514	0.456	-0.651	1.1	-0.221	1.67
